# Key:
# Assay in all cases: pooled miR-30 sensor sort-seq; sequence = guide strand
# Settings in all cases: shRNA
# [1] = molecular target: CNOT1
# [2] = molecular target: COL4A3BP
# [3] = molecular target: COMMD8
# [4] = molecular target: COMMD1
# [5] = molecular target: COMMD10
# Also: reference of the scale not given here.
sequence,measurement,setting,value
TTATATGTAACTCTTTATCAGG,sensor-assay potency score (higher = more potent),[1],-0.895
TACAGTTAAATACTTCTCGTTC,sensor-assay potency score (higher = more potent),[1],-0.0593
TACTTCTCTTCTGTATACCTTC,sensor-assay potency score (higher = more potent),[2],-0.012
TTCTTTTACATCTAGATGCAGG,sensor-assay potency score (higher = more potent),[3],-0.776
TTTTGTCTTGTGGCTCTTCCAG,sensor-assay potency score (higher = more potent),[4],-0.915
TTTGACCTCATCAAATTCCAAA,sensor-assay potency score (higher = more potent),[4],-0.935
TTGCCATCAACTCTCCAGCTCA,sensor-assay potency score (higher = more potent),[4],-1.2
TTCCACAAGAACTTTCTCCAGG,sensor-assay potency score (higher = more potent),[5],-0.261
TTTGGAAATGACAGCAGCTTGG,sensor-assay potency score (higher = more potent),[4],-0.686
TTGAGCAGAGTGAGCCATCTGA,sensor-assay potency score (higher = more potent),[5],-0.146
TTCTACCTCTGACAGCGTCTTC,sensor-assay potency score (higher = more potent),[4],-0.88
TGCTTGTATAGTCTCTAGCTTG,sensor-assay potency score (higher = more potent),[5],-1.08
TATCTTGTCTGTCAAGAGCAGC,sensor-assay potency score (higher = more potent),[2],-1.23
TTCTACTAAGGTACACATCTTA,sensor-assay potency score (higher = more potent),[5],0.49
TTAGCTACATATGTAATCTTGC,sensor-assay potency score (higher = more potent),[2],0.206
TAACTTTTCTTTATTGCCGTTG,sensor-assay potency score (higher = more potent),[2],-0.347
TTGCATTTATCAGTGACACTGC,sensor-assay potency score (higher = more potent),[5],0.191
TTCTCCTTCTTCTACAACCAAC,sensor-assay potency score (higher = more potent),[2],-1.55
TAAGGTACACATCTTATCTTGT,sensor-assay potency score (higher = more potent),[5],0.795
TATTGTTTCAAGAACTAGGTGA,sensor-assay potency score (higher = more potent),[5],0.412
TTGACTGAGACTTGCCATCAAC,sensor-assay potency score (higher = more potent),[4],-1.5
TATAATGGCAACAGGTGTGTGT,sensor-assay potency score (higher = more potent),[4],0.267
TTCTCTTCTGTATACCTTCATT,sensor-assay potency score (higher = more potent),[2],-1.23
TTCTTCTACCTCTGACAGCGTC,sensor-assay potency score (higher = more potent),[4],-0.845
TATTGCTGCTTTCTCAGCCTGG,sensor-assay potency score (higher = more potent),[3],-0.453
TTTCAACAACTCCAACTCCTTC,sensor-assay potency score (higher = more potent),[4],-0.622
TTCTTCTACAACCAACTGCCAA,sensor-assay potency score (higher = more potent),[2],-0.938
TGATACTTTCTTCTACCTCTGA,sensor-assay potency score (higher = more potent),[4],-0.273
TTGAGCTGAGTGCCTTGACTGA,sensor-assay potency score (higher = more potent),[4],-0.799
TTTTTGAAGAATCCGAGTGAGC,sensor-assay potency score (higher = more potent),[5],-1.13

# — the OligoGym collection
